Chlamy TAG – inducers of TAG accumulation in Chlamydomonas, primary screen, qHTS, Chlamydomonas reinhardtii. actives 0.84% (n = 44,000). Nile Red fluorescence, 72 h. calls only at 10 µM (by protocol); call rule not given here;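 also: hits raise Nile Red signal meaning more stored TAG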
Calls only. A selection follows.

For O=[N+]([O-])c1cc2c(cc1CNCCc1c[nH]c3ccccc13)OCO2 the results were Chlamy TAG inactive.
For Brc1cccc(CN2CCN(Cc3ccc4c(c3)OCO4)CC2)c1 the results were Chlamy TAG inactive.
Screening CCOc1ccccc1CN1CCN(c2ccccc2Cl)CC1 returned Chlamy TAG inactive.
COc1ccc(N2CCN(Cc3ccc(Br)cc3)CC2)cc1 was read as Chlamy TAG inactive.
COc1ccc(CN2CCN(c3ccccc3F)CC2)cc1OC was read as Chlamy TAG inactive.

From PubChem BioAssay
